# TsaE inh – displaces an ADP probe from E. coli YjeE (TsaE). Potency, µM. purified YjeE enzyme, qHTS inhibition assay. P0AF67. 71,000 tested, 0.05% active. AID 605
#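 Purified YjeE (10 uM) with BODIPY Texas Red-labeled ADP probe (2 uM); compounds pin-transferred, 15 min at room temperature. Binding inhibition read as decreased fluorescence polarization; ADP titration as control.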
# ALOX15 inhib – inhibitors of human 15-lipoxygenase (ALOX15); AID 887; 74,000 tested, 1.4% active; Potency, µM (titrated, usually from 57.1 µM), inactives show at the highest dose activity change, negative = inhibition, actives largely listed as inhibitors; purified 15hLO-1, xylenol orange hydroperoxide absorbance; P16050; also: potency is read from the fitted curve at half-maximal effect; % is scaled to controls: 0 for no effect and ±100 for the full control effect; nearly all actives have a fitted effect of over 55% in size
# Target sequence (P16050 whole entry, looked up): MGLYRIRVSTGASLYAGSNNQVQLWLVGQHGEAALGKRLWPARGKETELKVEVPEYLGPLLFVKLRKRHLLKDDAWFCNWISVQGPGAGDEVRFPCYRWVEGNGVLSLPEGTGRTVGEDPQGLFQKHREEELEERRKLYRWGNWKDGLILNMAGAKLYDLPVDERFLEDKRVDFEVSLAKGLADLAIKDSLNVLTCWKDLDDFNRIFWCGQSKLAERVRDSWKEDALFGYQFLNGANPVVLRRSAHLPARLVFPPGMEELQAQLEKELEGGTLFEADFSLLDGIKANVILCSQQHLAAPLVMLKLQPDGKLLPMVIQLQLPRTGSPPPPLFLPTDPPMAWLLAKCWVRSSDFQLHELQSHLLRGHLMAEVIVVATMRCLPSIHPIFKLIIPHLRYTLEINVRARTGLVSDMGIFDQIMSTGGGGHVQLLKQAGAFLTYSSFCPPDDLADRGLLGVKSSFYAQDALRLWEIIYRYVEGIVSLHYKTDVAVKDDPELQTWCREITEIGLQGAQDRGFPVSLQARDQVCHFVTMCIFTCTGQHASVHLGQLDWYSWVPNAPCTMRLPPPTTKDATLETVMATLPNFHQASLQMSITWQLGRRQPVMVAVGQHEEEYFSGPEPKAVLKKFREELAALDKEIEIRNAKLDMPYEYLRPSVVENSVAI
#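 Purified human 15hLO-1 (40 nM final) in 25 mM Hepes pH 7.5, 0.01% Triton X-100 was preincubated with compound 15 min at room temperature, then reacted 6 min with 50 uM arachidonic acid; hydroperoxide detected by Fe-XO, 573/405 nm absorbance ratio.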
# Hsp90 Hop PPI – changes Hsp90-Hop TPR2A binding signal, up or down; AlphaScreen TPR2A-His6 binding biotin-Hsp90 C-terminal peptide; Potency, µM (doses to about 57 µM), inactives show at the top dose activity change, negative = inhibition; 71,000 tested, 0.44% active; active = well fitted curve in either direction with a large enough effect; inconclusive = small, poorly fitted or top-dose-only effect, or another doubt; also: potency is read from the fitted curve at half-maximal effect; % is scaled to controls: 0 for no effect and ±100 for the full control effect
# Tau filament bind – binders of human tau filaments. 71,000 tested, 2% active. Potency, µM (doses to about 57.1 µM), for inactives: top-dose activity change, negative = inhibition. recombinant tau filaments, thioflavin S fluorescence, 15 h; filaments grown with octadecylsulfate alongside compound. AID 596. P10636;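 also: potency is read from the fitted curve at half-maximal effect; % is scaled to controls: 0 for no effect and ±100 for the full control effect; actives lower thioflavin S fluorescence by blocking filaments or displacing dye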
#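 Quantitative HTS: thioflavine S signal from ODS-induced tau filaments, excited at 450 nm, emission 510 nm. Conditions: 1 uM tau, 30 uM ODS, 15 h at 37 C, pH 7.4.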
# Pol III holo inh – inhibitors of bacterial DNA polymerase III holoenzyme; reconstituted DNA polymerase III holoenzyme replication, biochemical; Potency, µM (top dose mostly 57.1 µM), without a hit: top-dose activity change, negative = inhibition; 71,000 tested, 0.25% active; AID 603; also: potency is read from the fitted curve at half-maximal effect; % is scaled to controls: 0 for no effect and ±100 for the full control effect
#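 Reconstituted *E. coli* holoenzyme (0.35 nM Pol III, 1 nM beta, 154 nM SSB, 2 nM primase) was preincubated with compound for 15 min at RT. Synthesis on 1.4 nM ssM13Gori ran 35 min, then was stopped with PicoGreen/EDTA and read as dsDNA fluorescence.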
# The depositor's hits bear a star; i = inactive; ? = inconclusive; . = not tested or not shown; [ ] = remark or other dose. This is a sample that favours compounds with a hit; in the whole collection about 3.3% have one here. Unless noted, calls follow the shape of the dose curve; as a rule, active = well fitted curve in the direction sought with a large enough effect; inconclusive = small, poorly fitted or top-dose-only effect, or another doubt; inactive = no such curve, though single readings can be large; an effect the other way counts as inactive or inconclusive.
SMILES,TsaE inh,ALOX15 inhib,Hsp90 Hop PPI,Tau filament bind,Pol III holo inh
Cc1nc(-c2ccccc2)cc(N2CCCC2)n1,i,0%[11.4 µM],-6%[11 µM],8%[11.4 µM],3%[11.4 µM]
COc1cccc(Cn2c(=O)c(-c3ccc(Cl)cc3)nc3cnc(N4CCN(C)CC4)nc32)c1,i,-7%,-4%,?,-9%
CCCCC(CC)Cn1c2nc3ccccc3nc2c2c(=N)oc(C)nc21 (stereo not drawn),i,-10%,0%,2.5µM*,-4%
CCCS(=O)(=O)NCCc1csc(-c2cccnc2)n1,i,-8%,-6%,-18%,-10%
Cc1nc2c(c(=O)n1Cc1ccccc1Cl)c1nc3ccccc3nc1n2Cc1ccco1,i,?,-5%,16µM*,-20%
COc1cccc(-c2cnc(NCc3cc(Cl)ccc3O)n2C)c1,i,32µM*,?,30%,-1%
CN1CCN(c2nc(N3CCN(CCO)CC3)nc3ccccc23)CC1,i,1%,1%,-10%,-2%
CCc1ccc(NC(=O)c2cc(-c3ccco3)on2)cc1,i,-11%,-1%,16µM*,-3%
CC(=O)CCc1oc2ccc(NC(C)=O)cc2c1-c1ccc(C)o1,i,16µM*,-9%,8%,-5%
C=C1CC[C@@H](O)C/C1=C/C=C1\CCC[C@]2(C)[C@@H]1CC[C@H]2[C@@H](C)CCCC(C)C,i,.,-1%,?,1%
O=C(O)CNCC1COc2ccccc2O1 (stereo not drawn),i,-7%,-4%,-6%,3%
CC1=C(\C=C/C(C)=C/C=C\C(C)=C\C(=O)Nc2ccc(O)cc2)C(C)(C)CCC1,i,.,-19%,-28%,-4%
CCCCOn1c(C)c(C(=O)OCC)c2c3no[n+]([O-])c3ccc21,i,-5%,3%,8%,-1%
O=c1c2c([nH]c3ccc(Br)cc13)CCCC2,i,-6%,-4%,12%,-1%
C[C@@]12C(=O)OC(=O)[C@@]1(C)[C@H]1CC[C@@H]2O1,i,11%,?,?,-3%
CC(=O)[C@@]1(N=Nc2ccc(S(N)(=O)=O)cc2)CCOC1=O,i,-5%[11.4 µM],-2%[11 µM],9%[11.4 µM],-12%[11.4 µM]
C[C@@H]1C[C@@]2(C)Oc3ccccc3[C@H]3OC[C@]1(COC(=O)Nc1ccccc1)[C@@H](C)[C@@H]32,i,.,13%,?,-6%
CC(C)(C[C@@]1(C)NC(=O)NC1=O)OCc1ccccc1,i,0%[11.4 µM],-1%[11 µM],4%[11.4 µM],10%[11.4 µM]
C/C(=C\CNc1ncnc2c1ncn2[C@@H]1O[C@@H](CO)[C@@H](O)[C@H]1O)CO,i,.,-4%,7%,2%
O=S(=O)(NCCNC/C=C\c1ccc(Br)cc1)c1cccc2cnccc12,i,-16%,-16%,-7%,-2%
CC(C)C(C(=O)NCc1ccco1)N(C(=O)CNS(=O)(=O)c1ccccc1)C1CCCC1 (stereo not drawn),i,-1%,-1%,-11%,0%
CCc1nc2scc(-c3ccccc3)c2c(=O)n1N,i,20µM*,-2%,3%,-3%
O=C1C(=C2CCCCC2)SC(=S)N1Cc1ccco1,i,4µM*,-2%[11 µM],-24%[11.4 µM],1%[11.4 µM]
COc1ccccc1CCn1c(=O)c(-c2ccc(Cl)cc2)nc2cncnc21,i,-12%,-3%,13µM*,12%
CCOc1ccccc1C1CC(=O)Nc2cc3c(cc21)OCCO3 (stereo not drawn),i,-9%,-11%,30%,2%
SMILES,TsaE inh,ALOX15 inhib,Hsp90 Hop PPI,Tau filament bind,Pol III holo inh
CC(C)=CCc1c(O)cc(O)c2c1O[C@H](c1ccccc1)CC2=O,i,2%[25.6 µM],2%,40µM*,-2%
N#CC1=C(N)N=C(SCc2ccccc2)C(C(N)=O)C12CCCCC2 (stereo not drawn),i,-16%,-15%,6.3µM*,6%
O=C(O)c1cc(S(=O)(=O)Nc2ccc(O)cc2)ccc1Cl,.,1%,.,.,.
CCN1C(C)=C(C(=O)OC)C(c2ccccc2)N2C(=O)[C@](O)(C(=O)OC)CC(C#N)=C12 (stereo partly drawn),.,7%[11.4 µM],.,.,.
Nc1nc(-c2ccccc2)cc(N2CCCCC2)n1,i,-20%,-8%,25µM*,-9%
CN(C)CC[C@H](c1ccc(Br)cc1)c1ccccn1,i,12%[25.6 µM],-2%[26 µM],20%[25.6 µM],0%[25.6 µM]
O=C(Nc1cccs1)NC1CCCC1,i,13µM*,-21%,-12%,-2%
COc1ccc(OCCSc2nnc(-c3ccccc3)n2N)cc1,i,13µM*,-12%,-2%,-2%
CC(=O)N1CCN(c2ccc(Nc3nc(C)nc4c3oc3ccccc34)cc2)CC1,i,-11%,?,20µM*,1%
COc1ccc(NC2=NC3(CCCCC3)N=C(N)N2)cc1,i,25µM*,-12%,15%,-11%
CCOc1ccc2[nH]c(=O)c(CN(Cc3nnnn3Cc3ccco3)C3CCCCC3)cc2c1,i,3.2µM*,-14%,-2%,-14%
O=C1[C@@H]2[C@@H](C(=O)N1c1ccc(OCc3ccccc3)cc1)[C@@H]1c3ccccc3[C@@H]2[n+]2ccccc21,i,-1%[11.4 µM],0%[11 µM],-16%[11.4 µM],2%[11.4 µM]
COc1ccc(C(=O)N2CCC3(CCN(C)CC3)CC2)cc1,i,2%,-12%,16µM*,19%
C=C1CC[C@H]2C(C)(C)[C@H](O)CC[C@]2(C)[C@@H]1COc1ccc2ccc(=O)oc2c1,i,.,-2%,?,-6%
CCOc1ccccc1C(=O)Nc1cc(Cl)ccc1O,i,10µM*,3%,112%,1%
NC(=O)CCCCC(N)=O,i,5%,-1%,0%,-3%
CON(C)C(=O)c1nnc2c3ccccc3n(S(=O)(=O)c3ccc(C)cc3)c2n1,.,-10%[11.4 µM],.,.,.
CCOC(=O)C1=C(N2CCCCC2)c2cc3c(n2C1=O)CCCC3,i,?,-15%,16µM*,0%
c1coc(C2Nc3cccc4cccc(c34)N2)c1,i,1.6µM*,-20%,6.3µM*,4µM*
COCCn1c(=N)c(C(=O)NCCc2ccc(OC)cc2)cc2c(=O)n3cccc(C)c3nc21,i,-8%,-2%,2µM*,-13%
CC(=O)OC[C@@H]1O[C@@H](O/N=C2/C[C@@H](O)[C@@H](O)[C@@H]3[C@@H]4C(=O)N(c5cccc(Oc6ccccc6)c5)C(=O)[C@H]4CC[C@H]23)[C@H](OC(C)=O)[C@H](OC(C)=O)[C@@H]1OC(C)=O,.,6%[11.4 µM],.,.,.
OC(CCN1CCCC1)(c1ccccc1)C1CCCCC1 (stereo not drawn),.,4%,.,.,.
CCCn1c(-c2ccc(F)cc2)nc2c(NCCCN3CCOCC3)nc(C)nc21,i,-22%,-4%,8%,-1%
COc1ccc(/C=C/C(=O)c2ccc(O)cc2O)cc1OC,.,16µM*,.,.,.
